Assay type in all cases: functional
Test [1] relates to Plasmodium falciparum. Description: GSK_TCMDC: Inhibition of Plasmodium falciparum 3D7 in whole red blood cells, using parasite LDH activity as an index of growth. Test compounds present at 2uM.
Test [2] has as its system Plasmodium falciparum. Description: GSK_TCMDC: Inhibition of Plasmodium falciparum Dd2 in whole red blood cells, using parasite LDH activity as an index of growth. Test compounds present at 2uM.
Another test concerns HepG2. Description: GSK_TCMDC: Percent inhibition of human HepG2 cell line. Test compounds present at 10uM.

SMILES strings stand for the structures.

The term Inhibition denotes the relative decrease from the control value, in per cent. With `Cc1cc(N[C@@H](Cc2ccccc2)C(=O)NCc2cccc(F)c2)nc(NCCCOC(C)C)n1.O=C(O)C(F)(F)F`, the Inhibition in the test on Plasmodium falciparum [1] worked out at 100%; in the test with Plasmodium falciparum [2], 94%; in the test on HepG2, 10%.

For `CC1CCN(Cc2ccc(NC(=O)c3cc4ccc5cccnc5c4[nH]3)cc2)CC1`, the Inhibition stood at 100% in the test with Plasmodium falciparum [1], 93% in the test with Plasmodium falciparum [2] and 10% in the test with HepG2.

Turning to `O=C(Nc1cccc(C(F)(F)F)c1)c1ccc(S(=O)(=O)NC2CCN(CC3CCCCC3)C2)cc1.O=C(O)C(F)(F)F` (stereo unspecified), the Inhibition in the test with Plasmodium falciparum [1] is on record as 92%; in the test with Plasmodium falciparum [2] it was 0%; in the test with HepG2, 16%.

For the molecule `O=C(NC1CCN(Cc2cccc(C(F)(F)F)c2)CC1)c1ccc(-c2cccc(Cl)c2)s1.O=C(O)C(F)(F)F`, the Inhibition in the test with Plasmodium falciparum [1] is 89%; with Plasmodium falciparum [2], 33%; in the test on HepG2, 26%.

In the case of `CN(C)CCCOc1ccc(CCNCc2cccc(Oc3ccc(Cl)cc3)c2)cc1.O=C(O)C(F)(F)F`, the Inhibition in the test on Plasmodium falciparum [1] is recorded as 94%; with Plasmodium falciparum [2], 26%; in the test with HepG2 it was 57%.

For `Cl.NC1CCN(CCc2ccc(NS(=O)(=O)c3ccc(-c4ccccc4)cc3)cc2)CC1`, the Inhibition amounted to 100% in the test on Plasmodium falciparum [1], 19% with Plasmodium falciparum [2] and 17% in the test with HepG2.

In the case of `O=C(Nc1ccc(F)c(F)c1)c1ccc(CN2CCCN(Cc3cccc(O)c3)CC2)cc1.O=C(O)C(F)(F)F`, the values for the Inhibition in the test with Plasmodium falciparum [1], in the test with Plasmodium falciparum [2] and in the test with HepG2 were 92%, 57% and 43%, respectively.

In the case of `C[C@@H](N/C(=N\c1ccccc1Cl)Nc1ccc(C#N)cc1O)c1ccc(Br)cc1`, the figures for the Inhibition with Plasmodium falciparum [1], with Plasmodium falciparum [2] and in the test on HepG2 were 98%, 70% and 33%, respectively.

As to `COc1cc2nc(NCc3ccc(S(N)(=O)=O)cc3)nc(Nc3ccc(Oc4ccccc4)cc3)c2cc1OC`, the Inhibition with Plasmodium falciparum [1] is reported as 100%; in the test on Plasmodium falciparum [2] it was 100%; in the test with HepG2 it was 14%.

Take `CN(C)c1ccc(C2c3[nH]cnc3CCN2C(=O)Nc2cccc([N+](=O)[O-])c2)cc1` (stereo unspecified): the values for the Inhibition in the test with Plasmodium falciparum [1], in the test on Plasmodium falciparum [2] and with HepG2 were 98%, 15% and 0%, respectively.

As to `Cn1cncc1C(=O)Nc1cccc(-c2cccc(-c3nc4cc(F)ccc4[nH]3)c2)c1`, the Inhibition in the test on Plasmodium falciparum [1] came to 100%; with Plasmodium falciparum [2], 45%; in the test with HepG2 it was 16%.

As for `COc1cc(NC(=O)N2CCc3ccc(OCCN4CCCCC4)cc32)cc(C(F)(F)F)c1.O=C(O)C(F)(F)F`, the Inhibition came out at 100% with Plasmodium falciparum [1], 93% in the test with Plasmodium falciparum [2] and 9% in the test on HepG2.

As for `COc1ccc(C(=O)N2CCc3cc4nccc(N5CCN6CCC[C@H]6C5)c4cc32)cc1`, the Inhibition with Plasmodium falciparum [1] worked out at 98%; with Plasmodium falciparum [2] it was 50%; with HepG2, 1%.

As for `COc1cc(NC(=O)CCCN2CCN(c3cccc(Cl)c3Cl)CC2)ccc1N1CCN(C(C)C)CC1.Cl`, the Inhibition in the test with Plasmodium falciparum [1] is 99%; with Plasmodium falciparum [2], 59%; in the test with HepG2, 31%.

Take `CN1CCCC(CN2CCN(Cc3ccc(-c4ccc(-c5nc6cc(F)ccc6[nH]5)s4)cc3)CC2)C1.O=C(O)C(F)(F)F` (stereo unspecified): the results for the Inhibition in the test on Plasmodium falciparum [1], with Plasmodium falciparum [2] and in the test with HepG2 were 100%, 100% and 73%, respectively.

Turning to `Cc1cc2c(cc1C(F)(F)F)N(C(=O)Nc1ccc(C(=O)NC3CCN(Cc4ccccc4)C3)cc1)CC2` (stereo unspecified), the Inhibition with Plasmodium falciparum [1] is given as 100%; with Plasmodium falciparum [2] it was 48%; in the test on HepG2, 19%.

For the molecule `CC(C)C[C@H](NC(=O)c1ccc(OCCN2CCOCC2)cc1)C(=O)NC(/C=N/N1CCCC1=O)C(C)C` (stereo partly specified), the Inhibition is reported as 90% in the test with Plasmodium falciparum [1], 81% in the test on Plasmodium falciparum [2] and 3% with HepG2.

As to `COc1cc2s/c(=N\C(=O)c3cccc([N+](=O)[O-])c3)n(C)c2cc1OC`, the Inhibition turned out to be 92% with Plasmodium falciparum [1], 79% with Plasmodium falciparum [2] and 5% in the test with HepG2.

For `Cc1ccc(-c2nc3cc(C(=O)NC4CCC(N5CCCc6ccc(C#N)cc6C5)CC4)ccc3[nH]2)cc1` (stereo unspecified), the values for the Inhibition in the test with Plasmodium falciparum [1], with Plasmodium falciparum [2] and with HepG2 were 100%, 49% and 23%, respectively.

`O=C(/C=C/c1ccc(Cl)c(Cl)c1)NCCCCCN1CCC(NC(=O)c2ccc([N+](=O)[O-])cc2)CC1`: the Inhibition was 100% in the test with Plasmodium falciparum [1], 6% in the test with Plasmodium falciparum [2] and 36% with HepG2.

As to `O=C(Nc1ccc(F)cc1)NC1CCN(c2ccnc3cc(Cl)ccc23)CC1.O=C(O)C(F)(F)F`, the Inhibition in the test with Plasmodium falciparum [1] was 97%; in the test with Plasmodium falciparum [2], 57%; in the test with HepG2, 10%.

In the case of `COc1cc(-c2ccc3c(-c4ccc(C(=O)N5CCN(C)CC5)cc4)n[nH]c3n2)cc(OC)c1OC`, the Inhibition amounted to 91% with Plasmodium falciparum [1], 54% in the test on Plasmodium falciparum [2] and 27% in the test on HepG2.

Take `CCCCCCN1CCCN(Cc2ccc(C(=O)Nc3ccc(CC)cc3)cc2)CC1.O=C(O)C(F)(F)F`: the Inhibition in the test with Plasmodium falciparum [1] was 97%; with Plasmodium falciparum [2] it was 50%; in the test with HepG2, 53%.

Turning to `COc1cc(Cn2ccc3c4c(N)nc(N)nc4ccc32)cc(OC)c1OC`, the values for the Inhibition in the test on Plasmodium falciparum [1], in the test on Plasmodium falciparum [2] and with HepG2 were 94%, 97% and 66%, respectively.

On to `CCCCNCc1ccc(-c2nc(CN(CCCn3ccnc3)C(=O)Nc3ccc(CC)cc3)cs2)cc1.O=C(O)C(F)(F)F`, for which the Inhibition with Plasmodium falciparum [1] was determined as 100%; in the test with Plasmodium falciparum [2], 56%; with HepG2, 21%.

As for `COc1ccc(CCC(C)(C)NCC(O)c2cccc(C(F)(F)F)c2)cc1` (stereo unspecified), the Inhibition in the test with Plasmodium falciparum [1] stood at 99%; in the test with Plasmodium falciparum [2] it was 98%; with HepG2, 26%.

As for `COCC(C)n1c(SCC(=O)Nc2cc(C(F)(F)F)ccc2Cl)nc2ccccc2c1=O` (stereo unspecified), the Inhibition with Plasmodium falciparum [1] was found to be 97%; with Plasmodium falciparum [2], 96%; in the test with HepG2, 3%.

These data come from ChEMBL document CHEMBL1157539, “Thousands of chemical starting points for antimalarial lead identification” (Nature, 2010).
